PubChem BioAssay (Tox21)
Records with an inconclusive call do not appear. Unmarked numbers belong to inactive results. Calls come from the whole dose curve.

Assay: qHTS assay to identify small molecule agonists of the endoplasmic reticulum stress response signaling pathway - cell viability counter screen (AID 1159517); note: nearly all actives have a fitted effect of over 50% in size
Conditions: ESRE-bla HeLa viability, CellTiter-Glo luminescence, 5 h; series mostly up to 61 µM; activity change, negative = cytotoxicity: at the top concentration
Description: U.S. Tox21 Program National Center for Advancing Translational Sciences [NCATS] NIH Chemical Genomics Center [NCGC] U.S. Environmental Protection Agency [EPA] National Institutes of Environmental Health Sciences [NIEHS] National Toxicology Program [NTP] U.S. Food and Drug Administration [FDA] Tox21 Assay Overview: Endoplasmic Reticulum (ER) plays an important role in cellular signaling, protein folding/maturation, stress response, lipid biosynthesis, calcium storage and release etc. Under stress conditions, proteins in ER misfold or unfold, and leading to the expression of ER stress responsive genes. ER stress has been associated with a variety of pathophysiological conditions such as cancer, inflammation, neurodegenerative diseases, diabetes, ischemic heart disease etc. To identify the compounds that induce ER stress response, an ER stress reporter cell line, CellSensor ESRE-bla HeLa (Life Technologies, Carlsbad, CA) containing a beta-lactamase reporter gene under control of the Endoplasmic reticulum Stress Response Element (ESRE) was used to screen Tox21 10K compound library. The cytotoxicity of the Tox21 compound library against the ESRE-bla HeLa cell line was tested in parallel by measuring cell viability using the CellTiter-Glo assay in the same wells.
Tox21 Assay Protocol Summary: ESRE-bla HeLa cells were dispensed at 1,500 cells/6 uL of assay medium per well into black wall/clear-bottom 1536-well plates using a Multidrop Combi (ThermoFisher Scientific, Waltham, MA) dispenser. After the assay plates were incubated at 37 C and 5% CO2 for an overnight, 23 nL of compounds dissolved in DMSO, positive controls or DMSO only was transferred to the assay plate by a Pintool station (Kalypsys, San Diego, CA). The assay plates were incubated at 37 C and 5% CO2 for 5 hr. One uL of LiveBLAzer B/G FRET substrate (Life Technologies) was added using a FRD (Flying Reagent Dispenser, Aurora Discovery, San Diego, CA) and the plates were incubated at room temperature for 2 hr. Fluorescence intensity (405 nm excitation, 460 nm and 530 nm emissions) was measured using an Envision plate reader (PerkinElmer, Shelton, CT). For cytotoxicity, 4 ul/well of CellTiter-Glo reagent was added into the assay plates using an FRD. After 30 min incubation at room temperature, the luminescence intensity was measured using a ViewLux plate reader (PerkinElmer).
% is set by controls: 0 for no effect and ±100 for the full control effect.

First: COc1cc(S(N)(=O)=O)cc(C(=O)O)c1OC
Second: COc1cc(C(=O)NC2CCCNC2)cc(OC)c1OC (stereo not given)
The “activity change, negative = cytotoxicity” value of the first is higher: 4.07% for the first, -16.1% for the second.

Compared with `CCCCCCCOC(C)=O`, `CCCCCCCCCCCC(C)=O` is lower in “activity change, negative = cytotoxicity” value: -5% for the first, -12.9% for the second.

Compared with `Cc1cc(O)c(Cl)cc1C`, `Cc1nc2ccc(Cl)cc2[nH]1` is higher in “activity change, negative = cytotoxicity” value: -2.44% for the first, 12.4% for the second.

First: CC[C@@]1(c2ccccc2)NC(=O)N(C)C1=O
Second: CC(C)(C)OC(=O)c1ccccc1C(=O)O
The “activity change, negative = cytotoxicity” value of the first is higher: -0.005% for the first, -15.4% for the second.

Going from `CCOC(=O)c1ccc(N(C)C)cc1` to `Cc1ccc(OC(=O)CC(C)C)cc1`, the “activity change, negative = cytotoxicity” value falls from -14.4% to -20.1%.

First: CN(C)CCc1c[nH]c2ccc(CS(=O)(=O)N3CCCC3)cc12
Second: O=C1CC2(CCCC2)CC(=O)N1CCNCC1COc2ccccc2O1 (stereo not given)
The “activity change, negative = cytotoxicity” value of the first is lower: -16.3% for the first, 2.93% for the second.

Compared with `CCCC(C)C(O)CC` (stereo not given), `CCCCCCC(O)CO` (stereo not given) is higher in “activity change, negative = cytotoxicity” value: -1.97% for the first, 3.32% for the second.

First: CCCCOCCCC
Second: CCCCC(CC)COC(=O)CC#N (stereo not given)
The “activity change, negative = cytotoxicity” value of the first is higher: -5.09% for the first, -7.93% for the second.

First: CCOC(=O)CC(C(C)=O)C(C)=O
Second: CC(C)(C)C(=O)NCCCC(=O)O
The “activity change, negative = cytotoxicity” value of the first is higher: -12.2% for the first, -29.9% for the second.

First: COC(=O)N/N=C/c1c[n+]([O-])c2ccccc2[n+]1[O-]
Second: COc1cnc(NS(=O)(=O)c2ccc(N)cc2)nc1
The “activity change, negative = cytotoxicity” value of the first is lower: -14.2% for the first, 19% for the second.

First: COc1cc(OC)cc(OC)c1
Second: CCOc1ccccc1OCCN[C@H](C)Cc1ccc(OC)c(S(N)(=O)=O)c1
The “activity change, negative = cytotoxicity” value of the first is lower: -4.64% for the first, -1.26% for the second.

Going from `Cc1ccc(Br)cc1` to `Cc1ccc2ccccc2n1`, the “activity change, negative = cytotoxicity” value falls from 1.78% to -2.26%.

First: CN1C(CCl)Nc2cc(Cl)c(S(N)(=O)=O)cc2S1(=O)=O (stereo not given)
Second: O=S(=O)(O)CC(O)CCl (stereo not given)
The “activity change, negative = cytotoxicity” value of the first is lower: -1.87% for the first, 1.97% for the second.

First: CNC(C)=O
Second: CC1(C)C(=O)C(C)(C)C1=O
The “activity change, negative = cytotoxicity” value of the first is lower: 0.14% for the first, 8.01% for the second.

Compared with `C=CCN1CCc2nc(N)sc2CC1`, `CC(=O)SC[C@@H](C)C(=O)N1CCC[C@H]1C(=O)N[C@@H](Cc1ccccc1)C(=O)O` is lower in “activity change, negative = cytotoxicity” value: 10.9% for the first, 0.0791% for the second.

With `CCCCN=C(N)N=C(N)N` the “activity change, negative = cytotoxicity” value was -1.5%.

Compared with `C=C(C)C(=O)OCCOC1CC2CC1C1C=CCC21` (stereo not given), `CC(C)(O)CCCC1=CCC(C=O)CC1` (stereo not given) is lower in “activity change, negative = cytotoxicity” value: -5.94% [at 78.8 µM] for the first, -9.76% [at 78.8 µM] for the second.

Going from `C=CCn1cc[n+](C)c1` to `C/C(Cl)=C/CCl`, the “activity change, negative = cytotoxicity” value falls from 6.17% [at 78.8 µM] to -11% [at 78.8 µM].

Compared with `C=CCOC(=O)CCCCCCCC`, `CC(O)C(CO)C(C)O` (stereo not given) is lower in “activity change, negative = cytotoxicity” value: 4.47% [at 78.8 µM] for the first, -14.4% [at 78.8 µM] for the second.

Going from `CN(C)CCCN(C)C` to `CCCCCCCCCCCCCCCCN(C)C`, the activity change, negative = cytotoxicity falls from 19.8% [at 6.95 µM] to -14.5% [at 6.95 µM].

With `CCCCCCCCCCCCCCCC(=O)OC` the “activity change, negative = cytotoxicity” value was -8.82% [at 28.5 µM].
